Source: PubChem BioAssay
PI4K2A block – qHTS for small molecular inhibitors of PI4K2A. activity change, negative = inhibition, % at 76.9 µM. purified PI4K2A, ADP-Glo luminescence, 1 h; hits give low values. 0.13% of 420,000 active. AID 1346378, 2018. Phosphatidylinositol 4-kinase type 2-alpha (Homo sapiens), Q9BTU6; in the data active means activity change below about -50%; inconclusive means mostly about -30% to -49%
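ADP-Glo luminescence measured ADP generated by PI4K2A enzyme (4 ug/mL before mixing) with 1.2 mM PI substrate (pre-mix) and 300 microM ATP (pre-mix). Tris pH7.5 buffer with MgCl2, Triton X-100; 1 h reaction at ambient temperature.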
POLB inh – qHTS Assay for Inhibitors of DNA Polymerase Beta. Pol beta primer extension/strand displacement, fluorescence kinetic. P06746. Potency, µM (top dose mostly 114 µM), actives largely listed as inhibitors. 1.3% of 340,000 active
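Preincubation: enzyme (10 nM) with compound, 15 min, RT. Reaction: substrate added to 50 nM final. Reads: 0 and 10 min. Analysis: normalized, Hill fit.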
PI5P4K alpha inh – qHTS for Inhibitors of phosphatidylinositol 5-phosphate 4-kinase (PI5P4K); PI5P4Kalpha enzyme, ADP-Glo luminescence, 60 min; hits give low values; AID 652105, 2013; max response, %; 1.2% of 330,000 active; Phosphatidylinositol 5-phosphate 4-kinase type-2 alpha (Homo sapiens), P48426; active means max response of -50% or lower; inconclusive means between -30% and -50%; inactive means -30% or higher; further: value at the top dose of about 77 µM
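ADP-Glo luminescence end-point read after a 60 min room-temperature kinase reaction of PI5P4Kalpha plus substrate, initiated with ATP at 5 microM final. Buffer: 0.038 M HEPES pH 7.4, EGTA, 0.1% CHAPS, 5% DMSO.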
Pol kappa inh-1 – qHTS for Inhibitors of Polymerase Kappa; DNA polymerase kappa (Homo sapiens), Q9UBT6; Potency, µM (highest dose often 107 µM), usual class: inhibitors; purified Pol kappa, fluorescent DNA synthesis assay, 10 min; 0.53% of 400,000 active
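Pol kappa 10 nM + cpd, 15 min RT; start w/ substrate 50 nM final; fluorescence kinetic read, 0 and 10 min. Neg ctrl: buffer, no enzyme.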
Pol eta inh-1 – qHTS for Inhibitors of Polymerase Eta; recombinant Pol eta, fluorescent DNA replication assay; Potency, µM (doses to about 114 µM), hits mostly inhibitors; 1.2% of 390,000 active; DNA polymerase eta (Homo sapiens), Q9Y253
Target sequence (Q9Y253 whole entry, looked up): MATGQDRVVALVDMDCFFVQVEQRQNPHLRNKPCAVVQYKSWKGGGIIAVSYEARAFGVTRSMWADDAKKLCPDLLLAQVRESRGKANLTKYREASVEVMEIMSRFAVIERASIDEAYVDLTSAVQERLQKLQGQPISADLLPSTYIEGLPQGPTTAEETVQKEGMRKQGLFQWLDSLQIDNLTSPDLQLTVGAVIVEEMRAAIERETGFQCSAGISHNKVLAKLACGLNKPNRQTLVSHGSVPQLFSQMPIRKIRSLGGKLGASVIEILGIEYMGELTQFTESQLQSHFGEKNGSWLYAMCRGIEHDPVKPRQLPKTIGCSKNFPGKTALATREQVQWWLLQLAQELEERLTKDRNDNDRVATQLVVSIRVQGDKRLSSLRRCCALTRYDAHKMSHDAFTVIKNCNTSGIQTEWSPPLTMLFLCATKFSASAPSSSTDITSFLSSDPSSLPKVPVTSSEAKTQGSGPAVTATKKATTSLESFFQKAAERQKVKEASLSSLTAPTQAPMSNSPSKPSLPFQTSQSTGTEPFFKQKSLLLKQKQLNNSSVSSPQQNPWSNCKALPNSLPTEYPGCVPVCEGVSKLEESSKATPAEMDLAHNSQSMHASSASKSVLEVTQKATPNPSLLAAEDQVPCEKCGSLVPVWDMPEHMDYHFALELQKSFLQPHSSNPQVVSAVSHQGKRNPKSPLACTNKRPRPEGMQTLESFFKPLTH
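Pol eta at 10 nM preincubated with compounds 15 min at room temperature; reaction started with fluorescent substrate (50 nM final) and read kinetically at 0 and 10 min.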
Pol iota inh – qHTS for Inhibitors of Polymerase Iota | DNA polymerase iota (Homo sapiens), Q9UNA4 | Potency, µM (titrated, usually from 115 µM), most hits filed as inhibitors | Pol iota fluorescent replication assay, 10 min | 1% of 390,000 active
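Pol iota at 10 nM preincubated 15 min with compounds at room temperature; reaction started with fluorescent substrate, 50 nM final. Fluorescence read kinetically at 0 and 10 min; buffer-only wells as negative control.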
Pol kappa inh-2 – qHTS for Inhibitors of Polymerase Kappa: Confirmatory Assay for Cherry-picked Compounds. shares compounds with Pol eta inh-1. Potency, µM, most hits filed as inhibitors. 76% of 920 active. purified Pol-kappa, fluorescent strand-displacement substrate
Pol eta inh-2 – qHTS for Inhibitors of Polymerase Eta: Confirmatory Assay for Cherry-picked Compounds. Potency, µM, actives largely listed as inhibitors. shares compounds with Pol eta inh-1. AID 720502, 2013. Pol eta primer extension, TAMRA/BHQ fluorescence, 10 min. 64% of 2,600 active
A number is an active result. Hits are enriched below; roughly 2.8% of the tested compounds scored in any of these assays. Unless noted, the call rests on the fitted dose curve; in most records, active means well fitted inhibition curve with a large enough effect; inconclusive means small, poorly fitted or top-dose-only effect, or another doubt; inactive means no such curve, though single readings can be large or run the other way.

`COc1ccccc1N1CC(C(=O)Nc2ccc(S(=O)(=O)N3CCCC3)cc2)CC1=O` (stereo not drawn) gave PI4K2A block inactive, PI5P4K alpha inh inactive, Pol kappa inh-1 inactive, Pol eta inh-1 inactive and Pol iota inh inconclusive.
Screening O=C(c1[nH]c2ccccc2c1Sc1ccc(Cl)cc1)N1CCCCC1 returned PI4K2A block inactive, POLB inh inactive, Pol kappa inh-1 inactive, Pol eta inh-1 inactive and Pol iota inh inactive.
Screening Oc1ccc(Br)cc1CNc1cccc2cccnc12 returned PI4K2A block inactive, POLB inh inactive, PI5P4K alpha inh inactive, Pol kappa inh-1 inactive, Pol eta inh-1 inconclusive and Pol iota inh inactive.
`CCC(=O)c1ccc(OCC(=O)Nc2nc(-c3cccnc3)cs2)cc1` gave PI4K2A block inactive, PI5P4K alpha inh inactive, Pol kappa inh-1 inactive, Pol eta inh-1 13µM, Pol iota inh 13µM and Pol eta inh-2 67.
For COc1ccccc1C(=O)N/C(=C/c1ccc(Br)cc1)C(=O)NCCO the results were PI4K2A block inactive, POLB inh inactive, Pol kappa inh-1 inactive, Pol eta inh-1 inactive and Pol iota inh inactive.
Screening Cc1cc(C2(c3ccc(O)c(C)c3)OC(=O)c3ccccc32)ccc1O returned PI4K2A block inactive, POLB inh 35.5µM, PI5P4K alpha inh inconclusive, Pol kappa inh-1 inactive, Pol eta inh-1 inconclusive, Pol iota inh inconclusive and Pol eta inh-2 inconclusive.
For CC(C)CC(CSc1ccc(Br)cc1)N1CCN(C)CCC1=O (stereo not drawn) the results were Pol kappa inh-1 inactive and Pol iota inh inactive.
For O=C(Nc1ccc(S(=O)(=O)O)cc1)c1ccc2c(c1)S(=O)(=O)c1ccccc1C2=O the results were PI4K2A block inactive, PI5P4K alpha inh inactive, Pol kappa inh-1 inactive, Pol eta inh-1 28.2µM, Pol iota inh inactive and Pol eta inh-2 67.5.
CC(=O)c1ccc(OC(=O)C2CSC3(C)CCC(=O)N23)cc1 (stereo not drawn) was read as PI4K2A block inactive, PI5P4K alpha inh inactive, Pol kappa inh-1 inactive, Pol eta inh-1 8.9µM, Pol iota inh 18µM and Pol eta inh-2 inconclusive.
Screening COc1cccc(N2CCN(C(=O)COc3cc(=O)n(C)c4ccccc34)CC2)c1 returned PI4K2A block inactive.
O=C(CCC1N=C2c3ccccc3N=C(SCc3cccc(Cl)c3)N2C1=O)NCCc1ccccc1 (stereo not drawn) was read as PI4K2A block inactive, POLB inh inactive, Pol kappa inh-1 inactive, Pol eta inh-1 inactive and Pol iota inh inactive.
COc1ccc(-c2csc(/C(C#N)=C\c3ccc(OC)c([N+](=O)[O-])c3)n2)cc1 was read as PI4K2A block inactive, POLB inh inactive, PI5P4K alpha inh inactive, Pol kappa inh-1 inactive, Pol eta inh-1 inactive and Pol iota inh inactive.
O=C(O)c1ccc(S(=O)(=O)Nc2ccc(O)c(Sc3nc4ccccc4s3)c2)cc1 was read as PI4K2A block inactive, POLB inh 22µM, PI5P4K alpha inh inconclusive, Pol kappa inh-1 inconclusive, Pol eta inh-1 35µM, Pol iota inh 16µM and Pol eta inh-2 inconclusive.
